# Compound activity as filed in PubChem BioAssay.
# Hits are enriched below; roughly 1.1% of the tested compounds scored in any of these assays.
# NR5A2 inv ag: NR5A2 inverse agonism in reporter assay; O00482; HEK293T StAR-luciferase reporter, LRH-1 transfected, 24 h; inhibition, % at 3.6 µM; hit rate 0.13% among 360,000; AID 602396;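 active = inhibition above the mean inhibition of all tested compounds plus 3 SD, cut at about 73% in these data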;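 also: 0% = DMSO wells and 100% = reporter-only cells lacking LRH-1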
# Target sequence (O00482 whole entry, looked up): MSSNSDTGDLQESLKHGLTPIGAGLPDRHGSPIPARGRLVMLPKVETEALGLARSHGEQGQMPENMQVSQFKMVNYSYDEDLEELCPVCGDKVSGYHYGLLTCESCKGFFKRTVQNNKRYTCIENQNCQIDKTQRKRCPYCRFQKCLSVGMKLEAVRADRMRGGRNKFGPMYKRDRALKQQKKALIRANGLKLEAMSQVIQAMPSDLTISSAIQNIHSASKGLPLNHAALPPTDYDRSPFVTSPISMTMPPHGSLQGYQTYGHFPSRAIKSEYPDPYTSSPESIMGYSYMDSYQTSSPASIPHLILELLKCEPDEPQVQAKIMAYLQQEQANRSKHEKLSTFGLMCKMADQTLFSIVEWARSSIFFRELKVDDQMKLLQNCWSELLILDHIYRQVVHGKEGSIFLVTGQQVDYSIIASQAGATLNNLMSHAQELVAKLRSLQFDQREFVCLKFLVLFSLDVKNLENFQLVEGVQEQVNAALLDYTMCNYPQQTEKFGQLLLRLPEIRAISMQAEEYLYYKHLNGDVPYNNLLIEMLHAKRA
# SRC1 inh: inhibitors of human steroid receptor coactivator 1 (SRC1); Q15788; HEK293 GAL4-SRC1 luciferase reporter, luminescence; inhibition, % at 3.6 µM; hit rate 0.12% among 360,000; AID 588354;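 active = inhibition above the campaign mean plus 3 SD, with each screening campaign given its own cutoff, cut at about 60% in these data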;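 also: 0% = DMSO treated cells and 100% = gossypol at 36 µM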
# COUP-TFII inh: inhibitors of human COUP-TFII (NR2F2); HEK293T NGFI-A luciferase reporter, luminescence; hit rate 0.7% among 370,000; AID 686940; inhibition, % at 8.6 µM;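 active = inhibition above a per-plate cutoff, mean inhibition of test wells between control levels plus 3 SD, cut at about 38% in these data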;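 also: cells cotransfected with COUP-TFII expression vector driving the NGFI-A reporter; 0% = median of COUP-TF2 test wells and 100% = reporter-only cells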
# GalR3 antagonist: blocks the human galanin receptor 3; HEK293 GalR3-CNG cAMP membrane potential fluorescence; galR3 body fused to GalR1 C-terminus; inhibition, % at 3 µM; hit rate 0.44% among 360,000;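 active = inhibition above the screen-wide average plus 3 SD, cut at about 13% in these data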;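 also: forskolin and galanin both at EC90 stimulate the cells; cAMP rise reported by CNG channel membrane potential dye signal; 0% = forskolin plus galanin with DMSO and 100% = forskolin alone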
# NCOA2 inhibitor: human SRC2 (NCOA2) inhibition. inhibition, % at 9 µM. hit rate 0.17% among 370,000. HEK293 GAL4-SRC2 luciferase reporter, luminescence. AID 651957;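 active = inhibition above the mean inhibition of all tested compounds plus 3 SD, set per campaign, cut at about 52% in these data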;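 also: 0% = DMSO treated cells and 100% = cells given Gossypol at 36 µM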
# SRC3 inh: human NCOA3 inhibition | Q9Y6Q9 | HEK293 GAL4-SRC3 luciferase reporter, luminescence | inhibition, % at 3.6 µM | hit rate 0.17% among 360,000;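 active = inhibition above a per-campaign cutoff, the mean of all compounds plus 3 SD, cut at about 60% in these data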;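 also: 0% = DMSO-treated cells and 100% = gossypol-treated cells at 36 µM; higher means less SRC3-driven luciferase light from the GAL4 reporter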
# Gal4-VP16 ctr: counter-screen for COUP-TFII antagonists: inhibitors of VP16 | shares compounds with COUP-TFII inh | HEK293 Gal4-VP16 luciferase reporter, luminescence | inhibition, % at 8.5 µM | hit rate 25% among 2,500 | AID 687007; in the data active = inhibition above about 13%
# NR2F2 inh conf: confirmation of human COUP-TFII (NR2F2) inhibitors | shares compounds with COUP-TFII inh | HEK293 NGFI-A luciferase reporter, luminescence | inhibition, % at 8.5 µM | hit rate 45% among 2,500 | AID 687008;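 active = mean inhibition over three repeats above a set limit taken from the earlier primary screen, cut at about 38% in these data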;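 also: 100% = cells given the luciferase reporter alone without the COUP-TF2 vector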
# Active calls of the source: *; . = not tested or not shown.
SMILES,NR5A2 inv ag,SRC1 inh,COUP-TFII inh,GalR3 antagonist,NCOA2 inhibitor,SRC3 inh,Gal4-VP16 ctr,NR2F2 inh conf
COC(=O)C1CN(Cc2cn(Cc3ccc(F)cc3)nn2)CCS(=O)(=O)N1Cc1ccc(OC)cc1 (stereo unspecified),.,.,4.8,.,27.2,.,.,.
O=C(Nc1ccc(-c2cn3ccsc3n2)cc1)c1ccc(F)c(S(=O)(=O)N2CCOCC2)c1,-35.8,4.0,46.9*,-4.5,29.5,28.8,-21.9,-13.0
CC(=O)c1c(C)[nH]c(C(=O)OCC(=O)Nc2cc(S(=O)(=O)N3CCCC3)ccc2Cl)c1C,34.1,22.8,-18.6,-8.4,2.3,31.5,.,.
CCCNC(=O)c1cc(S(=O)(=O)N2CCc3ccccc32)cn1C,5.7,23.4,43.9*,.,10.1,14.0,-5.3,26.5
COC(=O)[C@]12C[C@H](CC(=O)NCc3cccs3)C(=O)N(CCC3=CCCCC3)C1=C[C@H](C(C)C)O[C@@H]2C1CC1,.,.,-12.7,.,-6.5,.,.,.
O=C(Nc1ccc(Cl)cc1)/C(=C/c1cccc(O)c1)c1nc2ccccc2s1,53.2,6.3,66.2*,-2.0,55.4*,26.6,40.2*,54.4*
CCCCC(=O)NC(c1ccc(N(C)C)cc1)c1ccc2cccnc2c1O (stereo unspecified),13.0,46.4,-30.7,-3.6,3.3,43.8,.,.
CCc1nc2ccccc2c(C(=O)OCC(=O)Nc2cccc(S(=O)(=O)N3CCOCC3)c2)c1C,9.7,7.0,64.8*,-2.8,4.3,38.9,10.9,30.2
Cc1[nH]nc2ncc(C(=O)c3ccccc3O)cc12,18.4,50.9,37.7*,1.9,46.3,44.8,14.9*,32.3
COc1ccc(C(=O)C2CCN(C(=S)NCCc3ccc(OC)c(OC)c3)CC2)cc1,0.8,10.6,44.0*,-2.5,-11.1,21.4,8.0,17.8
CCCCCCCCn1ccc(=N)cc1,11.4,9.3,41.6*,-3.9,19.0,25.1,-5.3,30.0
O=C(C1CCC(CNS(=O)(=O)c2cccs2)CC1)N1CCCCC1 (stereo unspecified),-3.7,-3.0,13.6,3.8,9.6,10.7,.,.
CC(C)NS(=O)(=O)c1ccc(OCC(=O)N2CCCC2)cc1,8.7,-15.9,7.0,-2.3,-14.1,8.2,.,.
COC(=O)[C@H]1[C@@H](O)[C@@]2(O)c3c(OC)cc(OC)cc3O[C@@]2(c2ccc(OC)cc2)[C@@H]1c1ccc(F)cc1,.,.,84.3*,-4.5,62.5*,.,4.7,64.8*
O=C(N[C@H]1C[C@@H]2O[C@H](CO)CC[C@@H]2O[C@@H]1CCc1ccc(-c2cccnc2)cc1)c1cccc(F)c1,.,.,-6.8,.,19.8,.,.,.
COc1ccc(C(=O)Nc2ccc(Cl)c(S(=O)(=O)Nc3ccccc3OC)c2)cc1,19.9,15.4,63.4*,-6.9,24.7,17.3,9.3,66.7*
CCC1Sc2ccc(S(=O)(=O)Nc3ccc(OC)c(OC)c3)cc2NC1=O (stereo unspecified),24.8,-8.9,52.0*,-8.9,29.8,13.6,-7.1,17.1
CCCN(CCC)CCCNC(=O)c1cc2cc3ccc(OC)cc3nc2o1,-12.7,-22.6,-3.2,-4.2,-4.6,-5.2,.,.
O=C(N=C1N(CC2CC2)CC2(C=C3CCCCC3n3c(=O)n(-c4ccccc4)c(=O)n32)N1C(=O)OCc1ccccc1)c1ccccc1 (stereo unspecified),.,.,-9.4,.,1.6,.,.,.
CCCCCCCCN1CN2Cc3ccccc3C2CS1(=O)=O (stereo unspecified),.,.,0.1,.,8.4,.,.,.
CCc1ccn2cc(-c3cc(-c4ccccc4)no3)nc2c1,33.4,44.4,87.9*,-2.9,73.7*,52.3,18.3*,66.6*
O=C(CN1C(=O)CCC1=O)c1ccc(-c2ccccc2)cc1,-19.3,-23.6,9.6,-4.3,-4.8,-17.5,.,.
CC(=O)c1cccc(NC(=O)C2Cc3c(-c4cccc(C(N)=O)c4)ccnc3O2)c1 (stereo unspecified),20.8,1.0,6.1,-5.0,-13.8,3.0,.,.
Cc1ccc2c(c1)c(/C=C/c1cc[n+](C)cc1)c(C)n2C,59.6,41.8,54.0*,-6.7,-41.8,32.5,9.5,30.7
COc1ccc2c(c1)N[C@@](CCN1C(=O)c3ccccc3C1=O)(c1[nH]c3ccccc3c1CCN1C(=O)c3ccccc3C1=O)C2=O,.,.,17.9,.,.,.,.,.
CCCCCC[C@H](CC)CN(C(=O)Oc1ccccc1)c1ccccc1,.,.,6.7,.,8.0,.,.,.
